Assay results: PubChem BioAssay (EPA / NIEHS)
Several values for one entry are separate records, joined by “and”; a condition that tells them apart may be missing. Equal entries are not always repeated. Records with an inconclusive call do not appear. Activity calls are given as the source filed them. Rule for the calls, unless noted: active = hit-call score of the fitted dose curve at least 0.9, where 1 is the maximum; inactive = score below 0.9.

Columns and labels:
[1] = target: Retinoic acid receptor RXR-alpha (Homo sapiens) (UniProt P19793); assay: OT_NURR1_NURR1RXRa_1440: Odyssey Thera (OT) 24-hour HEK293T Protein Complementation Assay for Nurr1/retinoid X receptor (RXR) (AID 2283386; active = hit-call score of the fitted dose curve at least 0.9, where 1 is the maximum)
Retinoic acid receptor RXR-alpha (Homo sapiens), sequence (P19793 whole entry, looked up, the tested form may be a part): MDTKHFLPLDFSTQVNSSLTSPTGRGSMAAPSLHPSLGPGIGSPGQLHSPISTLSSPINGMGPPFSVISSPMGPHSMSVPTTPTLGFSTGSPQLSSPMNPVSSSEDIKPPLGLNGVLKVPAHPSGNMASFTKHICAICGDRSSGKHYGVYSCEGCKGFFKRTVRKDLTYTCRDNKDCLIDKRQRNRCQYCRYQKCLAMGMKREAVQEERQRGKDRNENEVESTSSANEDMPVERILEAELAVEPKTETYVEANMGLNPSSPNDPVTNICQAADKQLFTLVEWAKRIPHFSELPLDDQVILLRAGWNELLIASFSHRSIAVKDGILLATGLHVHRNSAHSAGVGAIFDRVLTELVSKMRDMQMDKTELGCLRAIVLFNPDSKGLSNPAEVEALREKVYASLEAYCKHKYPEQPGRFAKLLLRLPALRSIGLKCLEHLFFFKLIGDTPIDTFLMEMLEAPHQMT
Outline: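 HEK293T protein-fragment complementation of Nurr1 and RXRα fused to reporter fragments; compounds 24 h. Fluorescence gain from reconstituted reporter fitted versus DMSO.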

[2] = target: Peroxisome proliferator-activated receptor gamma (Homo sapiens) (UniProt P37231); assay: OT_PPARg_PPARgSRC1_0480: Odyssey Thera (OT) 8-hour Protein-Complementation Assay for Peroxisome Proliferator-activated Receptor Gamma / SRC-1 Co-activator (AID 2283387; active = hit-call score of the fitted dose curve at least 0.9, where 1 is the maximum)
Peroxisome proliferator-activated receptor gamma (Homo sapiens), sequence (P37231 whole entry, looked up, the tested form may be a part): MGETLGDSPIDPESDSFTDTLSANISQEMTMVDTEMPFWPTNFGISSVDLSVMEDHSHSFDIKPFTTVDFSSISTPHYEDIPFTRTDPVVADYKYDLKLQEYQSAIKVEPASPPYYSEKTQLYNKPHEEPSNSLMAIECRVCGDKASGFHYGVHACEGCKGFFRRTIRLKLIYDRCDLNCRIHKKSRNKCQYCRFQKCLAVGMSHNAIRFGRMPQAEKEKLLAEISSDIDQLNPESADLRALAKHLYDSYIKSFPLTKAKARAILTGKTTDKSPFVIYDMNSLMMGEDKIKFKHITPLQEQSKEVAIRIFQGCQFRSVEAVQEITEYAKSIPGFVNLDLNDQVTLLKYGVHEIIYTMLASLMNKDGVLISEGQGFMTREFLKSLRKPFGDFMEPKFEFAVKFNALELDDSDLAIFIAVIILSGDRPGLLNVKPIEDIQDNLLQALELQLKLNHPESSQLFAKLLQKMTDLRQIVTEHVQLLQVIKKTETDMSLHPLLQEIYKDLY
Outline: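 Split-YFP (IFP1/IFP2) PPARg/SRC-1 reporter, HEK293T, 37 °C, 5% CO2; 8 h compound; formaldehyde fix + Draq5; high-content imaging, N/C ratio, ≥350 cells/image, positive direction vs DMSO.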

[3] = target: Peroxisome proliferator-activated receptor gamma (Homo sapiens) (UniProt P37231); assay: OT_PPARg_PPARgSRC1_1440: Odyssey Thera (OT) 24-hour Protein-Complementation Assay for Peroxisome Proliferator-activated Receptor Gamma/ SRC-1 Co-activator (AID 2283388; active = hit-call score of the fitted dose curve at least 0.9, where 1 is the maximum)
Outline: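 HEK293T cells transiently transfected with PPARg and SRC-1 fused via (Gly4Ser)2 linker to split Venus YFP fragments (IFP1/IFP2) were dosed 24 h; fixed, Draq5-stained, imaged at 488/635 nm; nuclear/cytoplasmic fluorescence ratio scored versus DMSO baseline, gain-of-signal.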

[4] = CEETOX_H295R_11DCORT: CeeTox H295R High-throughput Steroidogenesis Assay for 11-Deoxycortisol (11DCORT) (AID 2283432); details: actives raise or lower the signal;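 for AC50: 11-deoxycortisol secreted into the medium measured by LC-MS/MS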
Outline: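 Steroidogenesis in human H295R cells: 48 h chemical exposure after forskolin priming, 11-deoxycortisol measured by LC-MS/MS.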

[5] = CEETOX_H295R_OHPREG: CeeTox H295R High-throughput Steroidogenesis Assay for OH-Pregnenolone (OHPREG) (AID 2283434); details: actives raise or lower the signal
Outline: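 Hormone levels in spent medium were measured by tandem mass spectrometry following liquid-liquid extraction. Cells (H295R) had been forskolin-stimulated (10 uM, 48 h) before a 48 h chemical exposure at 0.1% DMSO, with activity fitted in both directions against DMSO.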

[6] = CEETOX_H295R_OHPROG: CeeTox H295R High-throughput Steroidogenesis Assay for OH-Progesterone (OHPROG) (AID 2283435); details: actives raise or lower the signal
Outline: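 H295R adrenal cells prestimulated 48 h with 10 uM forskolin, then exposed 48 h to chemical (0.1% DMSO final). 17alpha-hydroxyprogesterone in medium quantified by HPLC-MS/MS; bidirectional fit versus DMSO, with MTT viability measured in the same wells.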

[7] = CEETOX_H295R_CORTIC: CeeTox H295R High-throughput Steroidogenesis Assay for Corticosterone (CORTIC) (AID 2283437); details: actives raise or lower the signal;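 note: corticosterone secreted into medium quantified by mass spectrometry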
Outline: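 Corticosterone secreted into medium is measured by reverse-phase HPLC with tandem MS following liquid-liquid extraction. Cells are forskolin-stimulated (10 uM, 48 h) before 48 h test exposure; activity fitted in both directions against DMSO.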

[8] = CEETOX_H295R_CORTISOL: CeeTox H295R High-throughput Steroidogenesis Assay for Cortisol (AID 2283438); details: actives raise or lower the signal;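 note: cortisol secreted into medium quantified by LC-MS/MS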
Outline: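 Forskolin-primed H295R cells (10 uM, 48 h) treated 48 h with test chemical in 0.1% DMSO. Cortisol in medium quantified by MTBE extraction and HPLC-MS/MS; bidirectional fit vs DMSO, MTT viability in same wells.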

[9] = CEETOX_H295R_DOC: CeeTox H295R High-throughput Steroidogenesis Assay for DOC (AID 2283439); details: actives raise or lower the signal
Outline: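 H295R cells prestimulated 48 h with 10 uM forskolin, then exposed 48 h to test chemical (0.1% DMSO final). Medium 11-deoxycorticosterone measured by HPLC-MS/MS after MTBE extraction; bidirectional fit vs DMSO, viability checked by MTT in same wells.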

[10] = CEETOX_H295R_ESTRADIOL: CeeTox H295R High-throughput Steroidogenesis Assay for Estradiol (AID 2283440); details: actives raise or lower the signal;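 note: estradiol secreted into medium quantified by LC-MS/MS after dansyl derivatisation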
Outline: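 H295R adrenocortical cells were prestimulated with 10 uM forskolin for 48 h, then exposed to test chemical in 0.1% DMSO for 48 h. Medium estradiol was extracted with MTBE, dansyl-derivatized and quantified by HPLC-MS/MS; bidirectional fit versus DMSO.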

[11] = CEETOX_H295R_ESTRONE: CeeTox H295R High-throughput Steroidogenesis Assay for Estrone (AID 2283441); details: actives raise or lower the signal;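 note: estrone secreted into medium measured by LC-MS/MS after dansyl derivatization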
Outline: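 H295R cells prestimulated 48 h with 10 uM forskolin, then exposed 48 h to chemicals in 0.1% DMSO final; estrone in medium extracted with MTBE, dansyl-derivatized, quantified by HPLC-MS/MS; bidirectional fitting versus DMSO, viability by MTT.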

[12] = CEETOX_H295R_PROG: CeeTox H295R High-throughput Steroidogenesis Assay for Progesterone (PROG) (AID 2283442); details: actives raise or lower the signal
Outline: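 H295R human adrenal cells were prestimulated with 10 uM forskolin for 48 h, then exposed to test chemical (0.1% DMSO final) for 48 h. Medium progesterone was MTBE-extracted and quantified by HPLC-MS/MS, with bidirectional fitting against DMSO.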

[13] = read-out: Tumor necrosis factor receptor superfamily member 6 (Homo sapiens) (UniProt P25445); assay: LTEA_HepaRG_FAS: Life Technologies and Expression Analysis (LTEA) Assay for Fas cell surface death receptor (FAS) using HepaRG (AID 2283447); details: mRNA level, 48 h; actives raise or lower the signal
Outline: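 FAS transcript level was measured by TaqMan qRT-PCR against three housekeeping genes after 48 h chemical exposure. Cells were HepaRG, 0.5% DMSO vehicle, with a top concentration of 100 uM and half-log dilutions over eight points, in duplicate.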

[14] = read-out: Fatty acid synthase (Homo sapiens) (UniProt P49327); assay: LTEA_HepaRG_FASN: Life Technologies and Expression Analysis (LTEA) Assay for Fatty Acid Synthase (FASN) using HepaRG (AID 2283448); details: mRNA level, 48 h; actives raise or lower the signal
Outline: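 Differentiated HepaRG cells in serum-free induction medium exposed 48 h in duplicate to eight half-log concentrations, top 100 uM, 0.5% DMSO. FASN mRNA by qRT-PCR normalised to ACTB, GAPDH, POLR2A; bidirectional fit versus DMSO.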

[15] = read-out: Cyclin D1 (CCND1), CCND1 (gene 595); assay: LTEA_HepaRG_CCND1: Life Technologies and Expression Analysis (LTEA) Assay for Cyclin D1 (CCND1) using HepaRG (AID 2283451); details: mRNA level, 48 h; actives raise or lower the signal;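 for AC50: TaqMan qRT-PCR transcript level normalised to ACTB GAPDH and POLR2A housekeeping genes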
Outline: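 Differentiated human HepaRG cells in serum-free induction medium were exposed 48 h to eight half-log concentrations up to 100 uM in 0.5% DMSO; mRNA quantified by TaqMan qRT-PCR, normalized to ACTB, GAPDH, POLR2A, fitted bidirectionally versus DMSO.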

[16] = read-out: catalase (CAT), CAT (gene 847); assay: LTEA_HepaRG_CAT: Life Technologies and Expression Analysis (LTEA) Assay for catalase (CAT) using HepaRG (AID 2283452); details: mRNA level, 48 h; actives raise or lower the signal;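 for AC50: TaqMan qRT-PCR signal normalized to ACTB GAPDH and POLR2A housekeeping genes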
Outline: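 Expression of CAT was quantified by TaqMan qRT-PCR with ACTB/GAPDH/POLR2A normalization after 48 h chemical exposure of HepaRG. Eight-point half-log series, top 100 uM, in 0.5% DMSO; gain or loss fitted against vehicle.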

[17] = read-out: flavin-containing dimethylaniline monooxygenases 3 (FMO3), FMO3 (gene 2328); assay: LTEA_HepaRG_FMO3: Life Technologies and Expression Analysis (LTEA) Assay for flavin-containing dimethylaniline monooxygenases 3 (FMO3) using HepaRG (AID 2283453); details: mRNA level, 48 h; actives raise or lower the signal
Outline: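 Differentiated HepaRG cells in serum-free induction medium, exposed 48 h in duplicate to 8 half-log concentrations up to 100 uM in 0.5% DMSO. FMO3 mRNA by qRT-PCR, normalized to ACTB, GAPDH, POLR2A; bidirectional fit vs DMSO.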

[18] = read-out: Cyclin Dependent Kinase Inhibitor 1A (CDKN1A), CDKN1A (gene 1026); assay: LTEA_HepaRG_CDKN1A: Life Technologies and Expression Analysis (LTEA) Assay for Cyclin Dependent Kinase Inhibitor 1A (CDKN1A) using HepaRG (AID 2283450); details: mRNA level, 48 h; actives raise or lower the signal
Outline: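 Differentiated human HepaRG cells, pre-cultured 48 h, were exposed in duplicate for 48 h in serum-free induction medium to eight half-log concentrations up to 100 uM (0.5% DMSO). CDKN1A mRNA was measured by qRT-PCR, normalized to ACTB/GAPDH/POLR2A, bidirectionally fitted versus DMSO.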

[19] = read-out: Cyclin D2 (CCND2), CCND2 (gene 894); assay: LTEA_HepaRG_CCND2: Life Technologies and Expression Analysis (LTEA) Assay for Cyclin D2 (CCND2) using HepaRG (AID 2283449); details: mRNA level, 48 h; actives raise or lower the signal
Outline: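 Read-out is CCND2 mRNA level measured by qRT-PCR in human HepaRG liver cells and normalised to three housekeeping genes. Chemicals were applied for 48 h at up to 100 uM, with gain or loss fitted relative to 0.5% DMSO.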

[20] = CEETOX_H295R_ANDR: CeeTox H295R High-throughput Steroidogenesis Assay for Androstenedione (ANDR) (AID 2283436); details: actives raise or lower the signal
Outline: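 Read-out is androstenedione secreted into medium, measured by tandem mass spectrometry after liquid-liquid extraction. Cells were H295R, dosed for 48 h per modified OECD 456; activity fitted in both directions relative to DMSO.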

Measured: AC50

Fatty acid synthase (Homo sapiens), sequence (P49327 whole entry, looked up): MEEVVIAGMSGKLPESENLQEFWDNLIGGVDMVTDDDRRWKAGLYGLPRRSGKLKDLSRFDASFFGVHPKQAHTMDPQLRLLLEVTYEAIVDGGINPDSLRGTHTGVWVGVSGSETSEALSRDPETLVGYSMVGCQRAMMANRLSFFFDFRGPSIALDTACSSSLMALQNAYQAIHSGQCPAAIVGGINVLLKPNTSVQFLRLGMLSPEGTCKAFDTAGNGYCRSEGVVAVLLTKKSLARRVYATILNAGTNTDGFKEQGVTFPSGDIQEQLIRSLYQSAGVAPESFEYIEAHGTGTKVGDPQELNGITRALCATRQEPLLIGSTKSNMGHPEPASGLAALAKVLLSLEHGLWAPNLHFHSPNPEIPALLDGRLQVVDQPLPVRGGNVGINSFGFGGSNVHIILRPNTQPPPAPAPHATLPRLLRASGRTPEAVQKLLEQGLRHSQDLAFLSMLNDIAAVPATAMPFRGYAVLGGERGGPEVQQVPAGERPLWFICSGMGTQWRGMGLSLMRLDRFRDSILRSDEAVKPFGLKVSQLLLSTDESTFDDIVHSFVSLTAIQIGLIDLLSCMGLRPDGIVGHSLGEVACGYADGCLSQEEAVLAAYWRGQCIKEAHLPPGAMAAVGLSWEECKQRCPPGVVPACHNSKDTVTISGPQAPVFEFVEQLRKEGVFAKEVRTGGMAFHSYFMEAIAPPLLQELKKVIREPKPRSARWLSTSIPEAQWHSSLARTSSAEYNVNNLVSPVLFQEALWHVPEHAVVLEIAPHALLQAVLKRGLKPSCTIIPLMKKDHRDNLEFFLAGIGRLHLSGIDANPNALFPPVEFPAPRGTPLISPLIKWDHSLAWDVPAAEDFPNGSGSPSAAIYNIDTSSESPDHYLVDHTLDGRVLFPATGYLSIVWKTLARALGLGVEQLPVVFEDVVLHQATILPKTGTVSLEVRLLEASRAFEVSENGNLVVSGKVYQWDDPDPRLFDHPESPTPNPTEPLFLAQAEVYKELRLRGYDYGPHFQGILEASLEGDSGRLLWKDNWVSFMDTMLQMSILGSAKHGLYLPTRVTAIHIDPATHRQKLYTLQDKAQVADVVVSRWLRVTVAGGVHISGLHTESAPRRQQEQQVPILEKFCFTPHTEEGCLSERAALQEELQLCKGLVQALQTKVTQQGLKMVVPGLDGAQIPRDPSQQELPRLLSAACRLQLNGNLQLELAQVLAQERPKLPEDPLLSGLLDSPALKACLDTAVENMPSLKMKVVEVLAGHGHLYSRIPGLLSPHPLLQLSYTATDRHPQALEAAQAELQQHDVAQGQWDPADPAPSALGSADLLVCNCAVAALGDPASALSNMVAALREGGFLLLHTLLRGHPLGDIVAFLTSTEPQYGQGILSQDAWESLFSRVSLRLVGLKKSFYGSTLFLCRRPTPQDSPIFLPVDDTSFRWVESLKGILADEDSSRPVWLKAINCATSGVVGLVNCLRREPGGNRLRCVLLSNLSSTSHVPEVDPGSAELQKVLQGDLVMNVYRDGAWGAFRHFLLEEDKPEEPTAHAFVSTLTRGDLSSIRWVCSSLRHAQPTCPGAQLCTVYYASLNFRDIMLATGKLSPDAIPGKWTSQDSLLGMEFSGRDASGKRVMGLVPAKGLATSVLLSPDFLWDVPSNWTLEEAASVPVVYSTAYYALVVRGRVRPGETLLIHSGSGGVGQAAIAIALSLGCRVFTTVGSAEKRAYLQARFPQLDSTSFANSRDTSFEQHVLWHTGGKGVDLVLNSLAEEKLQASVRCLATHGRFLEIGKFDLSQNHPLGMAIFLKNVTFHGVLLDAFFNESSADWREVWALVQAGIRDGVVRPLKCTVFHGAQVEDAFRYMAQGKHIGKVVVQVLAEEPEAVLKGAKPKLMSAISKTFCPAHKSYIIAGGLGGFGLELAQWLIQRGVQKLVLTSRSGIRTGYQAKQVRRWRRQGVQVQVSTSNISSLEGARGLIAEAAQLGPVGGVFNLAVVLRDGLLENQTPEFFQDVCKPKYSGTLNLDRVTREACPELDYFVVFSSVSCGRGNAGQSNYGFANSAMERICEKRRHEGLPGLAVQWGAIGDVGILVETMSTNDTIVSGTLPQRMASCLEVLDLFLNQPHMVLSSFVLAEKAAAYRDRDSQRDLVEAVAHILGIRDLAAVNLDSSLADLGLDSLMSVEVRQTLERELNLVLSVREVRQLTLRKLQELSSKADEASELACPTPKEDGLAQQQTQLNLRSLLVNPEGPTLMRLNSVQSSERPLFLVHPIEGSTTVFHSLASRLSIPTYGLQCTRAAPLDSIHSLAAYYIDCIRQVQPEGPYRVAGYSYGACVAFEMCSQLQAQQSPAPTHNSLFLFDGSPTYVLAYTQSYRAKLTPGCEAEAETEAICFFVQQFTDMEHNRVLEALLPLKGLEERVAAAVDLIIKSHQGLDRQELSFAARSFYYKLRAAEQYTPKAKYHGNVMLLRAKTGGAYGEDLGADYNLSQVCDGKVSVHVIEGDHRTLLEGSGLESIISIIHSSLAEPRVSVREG

COC(=O)c1c(Cl)c(Cl)c(C(=O)OC)c(Cl)c1Cl
active: [7] 16.1 µM | [9] 50 µM | [10] 27.4 µM
not listed: [18] | [19] | [20]
inactive: all other assays above

COC(=O)c1ccccc1O
inactive: [13] | [14] | [18] | [15] | [16] | [17]

Cc1[nH]cnc1C[C@H]1CCc2c(C)c3ccccc3n2C1=O
inactive: [18]
active: [13] 69.3 µM | [14] 29.9 µM | [15] 79.7 µM | [16] 24.3 µM | [17] 32 µM

CC(C)CCO
inactive: [1] | [2] | [3] | [14] | [19] | [18] | [15] | [16] | [17]

CCCCCCc1ccc(O)cc1O
inactive: [2] | [3] | [13] | [14] | [19] | [18] | [15] | [16] | [17]

CCOC(=O)COc1ccc2c(c1)CC(NCC(O)c1cccc(Cl)c1)CC2 (stereo unspecified)
inactive: [2] | [13] | [14] | [19] | [18] | [15] | [16] | [17]
active: [1] 10.7 µM and 10.3 µM

CN(C)c1ccc(N=NS(=O)(=O)O)cc1
inactive: [13] | [14] | [15] | [16] | [17]

COCCOc1cc2cc(C(=O)NC3CCN(C(C)C)CC3)n(CC(=O)Nc3ccc(Cl)cn3)c2cn1
active: [14] 32.5 µM | [15] 45 µM | [16] 45 µM | [17] 53.3 µM
inactive: [1] | [13] | [19] | [18]

CC(=O)OC[C@H]1O[C@@](COC(C)=O)(O[C@H]2O[C@H](COC(C)=O)[C@@H](OC(C)=O)[C@H](OC(C)=O)[C@H]2OC(C)=O)[C@@H](OC(C)=O)[C@@H]1OC(C)=O
inactive: [1] | [13] | [14] | [19] | [18] | [15] | [16] | [17]

CC(C)CC(C)(O)C#CC(C)(O)CC(C)C (stereo unspecified)
active: [4] 68.2 µM
not listed: [1] | [10] | [11] | [13] | [18] | [20]
inactive: all other assays above

CC(=O)c1ccc2c(c1)[C@H](NC(=O)c1ccc(F)cc1)[C@@H](O)C(C)(C)O2
inactive: [2] | [3] | [13] | [14] | [19] | [15] | [16] | [17]

COc1ccc2sc(C(=O)Nc3nnn[nH]3)c(OC(C)C)c2c1
inactive: [2] | [3] | [19]
active: [13] 63.8 µM | [14] 89.1 µM | [18] 50 µM | [15] 13.1 µM | [16] 81.3 µM | [17] 10.9 µM

CCOCCO
inactive: [1] | [2] | [3] | [13] | [14] | [15] | [16] | [17]

O=C(OC[C@H]1O[C@@H](OC(=O)c2cc(O)c(O)c(OC(=O)c3cc(O)c(O)c(O)c3)c2)[C@H](OC(=O)c2cc(O)c(O)c(OC(=O)c3cc(O)c(O)c(O)c3)c2)[C@@H](OC(=O)c2cc(O)c(O)c(OC(=O)c3cc(O)c(O)c(O)c3)c2)[C@@H]1OC(=O)c1cc(O)c(O)c(OC(=O)c2cc(O)c(O)c(O)c2)c1)c1cc(O)c(O)c(OC(=O)c2cc(O)c(O)c(O)c2)c1
active: [1] 15.2 µM | [13] 7.03 µM | [14] 15.2 µM | [16] 15.2 µM | [17] 9.23 µM
inactive: [2] | [3] | [19] | [15]

Fc1ccccc1[C@@H](F)COC1CCC(Nc2ncnc3[nH]ncc23)CC1 (stereo partly specified)
active: [4] 5 µM | [5] 5 µM | [6] 3.91 µM | [7] 1.41 µM | [8] 5 µM | [14] 50 µM | [15] 86.4 µM | [16] 37.3 µM | [17] 31.9 µM
inactive: [2] | [3] | [20] | [9] | [12] | [13] | [19]
